Measurements from PubChem BioAssay (NCATS).
“And” between values parts separate entries of the source, which are not always exact repeats. Equal values may be shown once. Results filed as inconclusive are left out. Entries that show only a call come without a potency. The source made the active and inactive calls. Unless noted, the call rests on the fitted dose curve; in most records, active means well fitted curve in the direction sought with a large enough effect; inconclusive means small, poorly fitted or top-dose-only effect, or another doubt; inactive means no such curve, though single readings can be large; an effect the other way counts as inactive or inconclusive.

Legend:
[1] = qHTS Assay for Lipid Storage Modulators (AID 1519; calls by dose curve); settings: Drosophila S3 cells, BODIPY lipid droplet/cell ratio, laser cytometry, cells loaded with oleic acid
Procedure, shortened: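 Cells seeded at 5,000 per well were treated with compounds over a concentration series and loaded with oleic acid (400 uM, as added). Lipid droplet fluorescence (488 nm excitation, 500-530 nm channel) was read by laser-scanning cytometry and normalized to 20 uM Triacsin C.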

[2] = target: DNA repair nuclease/redox regulator APEX1 (Homo sapiens) (UniProt P27695); experiment: qHTS Validation Assay for Inhibitors of the Human Apurinic/apyrimidinic Endonuclease 1 (APE1) (AID 1705; further: potency means the concentration at half of the fitted maximal effect;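 on activity change, negative = inhibition: TAMRA fluorescence gain over two minutes as APE1 cuts a quenched THF abasic duplex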); settings: purified APE1 endonuclease activity, fluorescence, titration; series mostly up to 57.1 µM
Chain of DNA repair nuclease/redox regulator APEX1 (Homo sapiens) (P27695 whole entry, looked up): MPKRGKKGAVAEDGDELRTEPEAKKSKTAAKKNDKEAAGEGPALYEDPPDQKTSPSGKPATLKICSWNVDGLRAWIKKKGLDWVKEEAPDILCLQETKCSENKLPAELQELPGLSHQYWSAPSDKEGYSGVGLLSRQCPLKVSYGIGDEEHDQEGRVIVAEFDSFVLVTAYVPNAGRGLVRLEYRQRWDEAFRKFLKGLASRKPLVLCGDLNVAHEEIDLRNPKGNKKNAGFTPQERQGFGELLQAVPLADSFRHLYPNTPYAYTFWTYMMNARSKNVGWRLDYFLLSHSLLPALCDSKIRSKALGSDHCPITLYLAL
Procedure, shortened: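 Activity read as rising fluorescence (598 nm emission, 525 nm excitation) from incision of a TAMRA/BHQ-2 duplex carrying a THF abasic site (50 nM). Compound and enzyme sat 15 min at RT before substrate start; signal change between first and third 60-s reads.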

[3] = target: Endonuclease 4 (Escherichia coli (strain K12)) (UniProt P0A6C1); experiment: Counterscreen for APE1 Inhibitors: qHTS Validation Assay for Inhibitors of Endonuclease IV (AID 1708); further: potency means the concentration at half of the fitted maximal effect; settings: E. coli endonuclease IV, DNA cleavage fluorescence; series mostly up to 57.1 µM
Procedure, shortened: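 Conditions: 2 nM enzyme, 50 nM TAMRA/BHQ-2 substrate, pH 7.5 Tris buffer with 2 mM MgCl2, RT. Compound preincubation 15 min; readout three fluorescence reads 60 s apart, third-minus-first.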

[4] = qHTS for differential inhibitors of proliferation of Plasmodium falciparum line 3D7 (AID 1876);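 further: parasite growth measured after three days of culture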; settings: P. falciparum 3D7 proliferation inhibition; series mostly up to 28.7 µM
[5] = qHTS for differential inhibitors of proliferation of Plasmodium falciparum line D10 (AID 1877); settings: series mostly up to 28.7 µM;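 further: parasites grown with compound for 72 h before DNA staining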
[6] = qHTS for differential inhibitors of proliferation of Plasmodium falciparum line Dd2 (AID 1882); settings: Potency: Plasmodium falciparum Dd2 proliferation inhibition; series mostly up to 28.7 µM; further: nearly all actives have a fitted effect of over 65% in size
Procedure, shortened: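 SYBR Green DNA fluorescence (ex 485, em 535 nm) after overnight lysis quantifies parasite growth; compound exposure lasted 72 h at 37 C on infected red cells at 2.5% hematocrit, 0.3% parasitemia (final). Artemisinin 0.29 uM and vehicle wells define normalization.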

[7] = qHTS for differential inhibitors of proliferation of Plasmodium falciparum line W2 (AID 1883); settings: Potency: Plasmodium falciparum W2 proliferation inhibition; series mostly up to 28.7 µM;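 further: parasites grown with compound for 72 h before lysis and staining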; further: potency means the concentration at half of the fitted maximal effect
[8] = qHTS for differential inhibitors of proliferation of Plasmodium falciparum line HB3 (AID 1886); settings: Potency: Plasmodium falciparum HB3 proliferation inhibition; series mostly up to 28.7 µM;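 further: parasites grown with compound for 72 h before SYBR Green readout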
[9] = target: Ferritin light chain (Equus caballus) (UniProt P02791); experiment: qHTS Validation Assay for Identification of Novel General Anesthetics (AID 2323); settings: horse apoferritin, anesthetic-site fluorescent probe displacement; series mostly up to 76.9 µM
Chain of Ferritin light chain (Equus caballus) (P02791 2-175 limits assumed): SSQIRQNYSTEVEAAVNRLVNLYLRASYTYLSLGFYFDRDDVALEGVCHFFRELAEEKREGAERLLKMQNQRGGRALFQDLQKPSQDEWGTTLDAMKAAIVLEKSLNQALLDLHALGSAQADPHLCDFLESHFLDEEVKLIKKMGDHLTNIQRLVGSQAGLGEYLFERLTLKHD
Procedure, shortened: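 Competitive displacement of the profluorescent anesthetic 1-AMA (50% saturated, PBS) from 10 uM apoferritin, 10 min, room temperature. Activity is normalized 380/535 nm fluorescence; concentration-response fitted with a four-parameter Hill equation.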

[10] = target: ATP-dependent DNA helicase Q1 (Homo sapiens) (UniProt P46063); experiment: qHTS Validation Assay for Inhibitors of RecQ-Like Dna Helicase 1 (RECQ1) (AID 2353); settings: recombinant RECQ1 helicase DNA unwinding assay; series mostly up to 25.6 µM
Chain of ATP-dependent DNA helicase Q1 (Homo sapiens) (P46063 whole entry, looked up): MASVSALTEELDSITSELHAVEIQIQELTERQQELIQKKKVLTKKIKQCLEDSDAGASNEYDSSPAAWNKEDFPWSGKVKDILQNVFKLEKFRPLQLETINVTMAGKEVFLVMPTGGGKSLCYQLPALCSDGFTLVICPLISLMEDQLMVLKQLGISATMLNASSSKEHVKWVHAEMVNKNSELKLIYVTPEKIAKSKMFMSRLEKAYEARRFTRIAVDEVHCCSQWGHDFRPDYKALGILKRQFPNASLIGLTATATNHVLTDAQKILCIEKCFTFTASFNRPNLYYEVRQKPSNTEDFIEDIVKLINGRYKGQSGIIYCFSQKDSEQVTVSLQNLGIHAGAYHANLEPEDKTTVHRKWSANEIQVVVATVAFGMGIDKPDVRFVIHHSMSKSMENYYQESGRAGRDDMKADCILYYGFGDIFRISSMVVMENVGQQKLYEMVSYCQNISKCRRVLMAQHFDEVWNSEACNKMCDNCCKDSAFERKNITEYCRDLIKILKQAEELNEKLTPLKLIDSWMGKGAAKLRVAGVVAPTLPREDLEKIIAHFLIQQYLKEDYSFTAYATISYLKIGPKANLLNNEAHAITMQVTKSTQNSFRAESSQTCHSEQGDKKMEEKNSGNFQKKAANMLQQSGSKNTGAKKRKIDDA
Procedure, shortened: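 RECQ1T1 50 nM; forked duplex (20 bp + 30-nt ss tails) 200 nM, ATP 2 mM final; pH 8.0, 2 mM MgCl2, 2.5 ug/ml poly(dI-dC); 15 min compound preincubation; discontinuous kinetic read over 2 h at RT.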

[11] = Cytometric Cell-Based qHTS for Inhibitors of the mTORC1 Signaling Pathway in MEF (Tsc2-/-, p53-/-) Cells (AID 2660); settings: mTORC1 pathway cytometry; series mostly up to 38.3 µM;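 further: Tsc2 and p53 null MEFs carrying empty vector with compound for 24 h; percent of cells above a phospho-rpS6 to PI ratio cutoff in each well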
Procedure, shortened: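 Percent of cells positive for normalized phospho-S6 staining is reported, with the cutoff set from rapamycin (7.5 nM) versus DMSO wells. Tsc2-/-, p53-/- MEFs received compound for 24 hrs.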

[12] = High Content Imaging Cell-Based qHTS for Inhibitors of the mTORC1 Signaling Pathway in MEF (Tsc2-/-, p53-/-) Cells (AID 2666); settings: series mostly up to 38.3 µM;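 further: percent of cells scored positive for phospho-rpS6 Ser235/236 immunostaining by imaging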
Procedure, shortened: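 MEF Tsc2-/- p53-/- (empty vector), DMEM/10% FBS; cpd 24 h 37 °C; PFA fix, Alexa-488 p-rpS6 S235/236 Ab, Hoechst; imaged; rapamycin-defined inhibition; % positive cells/well.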

[13] = High Content Imaging Cell-Based qHTS for Inhibitors of the mTORC1 Signaling Pathway in MEF Cells (AID 2667); settings: series mostly up to 38.3 µM;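 further: Tsc2-/- p53-/- MEFs stably re-expressing wild-type Tsc2 exposed 24 h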
Procedure, shortened: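 Read-out is the share of phospho-rpS6-positive cells per well, from Hoechst-normalized Alexa-488 Ser235/236 staining imaged on IN Cell. Cells: WT Tsc2-expressing Tsc2-/-, p53-/- MEFs exposed to compound for 24 hrs.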

[14] = Counterscreen for APE1 Inhibitors: Fluorescent Dye Displacement Validation Assay (AID 1707); settings: fluorescent dye displacement from DNA; series mostly up to 57.1 µM
Procedure, shortened: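 Loss of Thiazole Orange fluorescence marks promiscuous DNA binders. The dye (250 nM) is mixed with 50 nM abasic-site dsDNA in pH7.5 Tris buffer containing MgCl2, then compounds are added and emission is read once.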

[15] = qHTS for differential inhibitors of proliferation of Plasmodium falciparum line 7G8 (AID 1815); settings: Plasmodium falciparum 7G8 proliferation inhibition; series mostly up to 28.7 µM;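 further: parasite growth measured after three days of incubation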
[16] = qHTS for differential inhibitors of proliferation of Plasmodium falciparum line GB4 (AID 1816); settings: Potency: Plasmodium falciparum GB4 proliferation inhibition; series mostly up to 28.7 µM;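 further: parasite growth measured after 72 h incubation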; further: potency means the concentration at half of the fitted maximal effect
[17] = target: RecQ-like DNA helicase BLM (Homo sapiens) (UniProt P54132); experiment: qHTS Validation Assay for Inhibitors of Bloom's syndrome helicase (BLM) (AID 2364); settings: BLM helicase DNA unwinding, fluorescence, in vitro; series mostly up to 57.1 µM
Chain of RecQ-like DNA helicase BLM (Homo sapiens) (P54132 whole entry, looked up): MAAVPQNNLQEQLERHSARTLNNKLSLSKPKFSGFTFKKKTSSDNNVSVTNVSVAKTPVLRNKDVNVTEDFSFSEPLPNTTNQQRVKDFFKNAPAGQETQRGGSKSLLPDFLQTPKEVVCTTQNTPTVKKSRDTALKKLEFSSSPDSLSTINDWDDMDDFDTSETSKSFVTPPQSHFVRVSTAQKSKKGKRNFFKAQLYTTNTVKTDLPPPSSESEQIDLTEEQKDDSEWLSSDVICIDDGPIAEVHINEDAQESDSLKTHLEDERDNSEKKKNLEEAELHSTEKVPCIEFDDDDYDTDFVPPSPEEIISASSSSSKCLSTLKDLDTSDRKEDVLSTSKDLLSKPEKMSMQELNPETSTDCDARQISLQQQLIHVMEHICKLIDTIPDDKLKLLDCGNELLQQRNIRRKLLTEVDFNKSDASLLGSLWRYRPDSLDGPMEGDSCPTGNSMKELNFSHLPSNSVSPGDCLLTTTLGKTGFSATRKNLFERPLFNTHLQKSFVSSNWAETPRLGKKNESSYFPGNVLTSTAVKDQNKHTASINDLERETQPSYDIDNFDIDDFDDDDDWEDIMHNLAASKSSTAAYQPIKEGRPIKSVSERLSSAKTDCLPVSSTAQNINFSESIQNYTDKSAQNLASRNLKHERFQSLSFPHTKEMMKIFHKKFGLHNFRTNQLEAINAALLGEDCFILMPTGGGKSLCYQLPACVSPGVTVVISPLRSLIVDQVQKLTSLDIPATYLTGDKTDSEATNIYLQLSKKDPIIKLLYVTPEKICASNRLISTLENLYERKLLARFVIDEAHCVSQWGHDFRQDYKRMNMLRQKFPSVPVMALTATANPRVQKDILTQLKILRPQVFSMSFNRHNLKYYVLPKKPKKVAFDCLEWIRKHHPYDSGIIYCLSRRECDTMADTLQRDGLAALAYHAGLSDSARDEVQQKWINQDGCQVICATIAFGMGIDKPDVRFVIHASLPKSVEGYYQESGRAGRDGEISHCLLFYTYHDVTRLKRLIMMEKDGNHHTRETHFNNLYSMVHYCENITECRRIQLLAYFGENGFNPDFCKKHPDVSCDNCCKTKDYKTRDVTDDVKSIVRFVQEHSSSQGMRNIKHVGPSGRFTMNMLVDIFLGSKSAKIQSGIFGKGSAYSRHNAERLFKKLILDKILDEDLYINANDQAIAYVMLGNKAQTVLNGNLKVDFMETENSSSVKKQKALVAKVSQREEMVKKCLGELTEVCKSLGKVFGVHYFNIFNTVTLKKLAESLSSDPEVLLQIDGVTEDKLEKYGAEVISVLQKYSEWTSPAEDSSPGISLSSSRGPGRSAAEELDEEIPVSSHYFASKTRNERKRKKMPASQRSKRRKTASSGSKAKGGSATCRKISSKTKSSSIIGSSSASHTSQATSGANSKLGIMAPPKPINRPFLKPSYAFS
Procedure, shortened: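 50 nM BLM preincubated 15 min at room temperature with compound in pH 8.0 Tris buffer containing 2.5 ug/ml poly(dI-dC); started with 200 nM TAMRA/BHQ-2 forked duplex and 2 mM ATP (final). Unwinding read as TAMRA fluorescence increase, two reads 2 h apart.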

[18] = qHTS Assay for Identification of Small Molecule Inducers of Hypoxia Response (AID 2120; active means well fitted curve in the direction sought with a large enough effect in the signal ratio, with a control signal flat, not every such curve was filed as active; the % refers to the signal ratio); settings: hypoxia response reporter cells, beta-lactamase ratio readout; series mostly up to 104 µM
Procedure, shortened: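 Cell-based qHTS for reporter induction: hypoxia response element controlled beta-lactamase in ME-180 cells. Compounds incubated 17 h at 37 degrees C; activity from blue/green (460/530 nm) ratio, inducers ranked by AC50.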

[19] = measured here: cell count channel max response
[20] = measured here: lipid channel max response

Structure (SMILES): CN1C(C(=O)Nc2ccccn2)=C(O)c2ccccc2S1(=O)=O
- activity change, negative = inhibition ([1]; at 25.7 µM (top of the series)): -1.27% (inactive)
- max response [1, 19]: -1.41%
- max response [1, 20]: -3.03%
- Potency [2]: inactive
- Potency [3]: inactive
- Potency [4]: inactive
- Potency [5]: inactive
- Potency [6]: inactive
- Potency [7]: 10 µM (active)
- Potency [8]: inactive
- Potency [9]: inactive
- Potency [10]: inactive
- outcome [11]: inactive
- Potency [12]: inactive
- Potency [13]: inactive

Structure (SMILES): CCC1(c2ccccc2)C(=O)NCNC1=O
- activity change, negative = inhibition ([1]; at 25.7 µM (top of the series)): -1.4% (inactive)
- activity change, negative = inhibition ([1]; at 57.5 µM (top of the series)): 0.988% (inactive) and 9.51% (inactive)
- max response [1, 19]: 4.93% and -20.9% and 16.1%
- max response [1, 20]: 2.59% and -19% and 28.8%
- Potency [14]: inactive
- Potency [3]: inactive
- Potency [15]: inactive
- Potency [16]: inactive
- Potency [4]: inactive
- Potency [5]: inactive
- Potency [6]: inactive
- Potency [7]: inactive
- Potency [8]: inactive
- Potency [10]: inactive
- Potency [17]: inactive
- outcome [11]: inactive
- Potency [12]: inactive
- Potency [13]: inactive

Structure (SMILES): NC12CC3CC(CC(C3)C1)C2
- activity change, negative = inhibition ([1]; at 25.7 µM (top of the series)): -3.08% (inactive)
- activity change, negative = inhibition ([1]; at 57.5 µM (top of the series)): 3.74% (inactive) and -0.728% (inactive)
- max response [1, 19]: 0.387% and 4.41% and -44.8%
- max response [1, 20]: -3.12% and 9.04% and -45.9%
- Potency [2]: inactive
- Potency [3]: inactive
- Potency [16]: 11.2 µM (active)
- Potency [4]: inactive
- Potency [5]: inactive
- Potency [7]: 6.31 µM (active)
- Potency [8]: inactive
- Potency [9]: inactive
- Potency [10]: inactive
- outcome [11]: inactive
- Potency [12]: inactive
- Potency [13]: inactive

Structure (SMILES): COc1nc(C)nc(Cl)c1NC1=NCCN1
- activity change, negative = inhibition ([1]; at 25.7 µM (top of the series)): -2% (inactive)
- max response [1, 19]: -13%
- max response [1, 20]: -15%
- Potency [2]: inactive
- Potency [14]: inactive
- Potency [3]: inactive
- Potency [15]: inactive
- Potency [16]: inactive
- Potency [4]: inactive
- Potency [5]: inactive
- Potency [6]: inactive
- Potency [8]: inactive
- Potency [10]: inactive
- outcome [11]: inactive
- Potency [12]: inactive
- Potency [13]: inactive

Structure (SMILES): Cc1ccc(C(=O)Nc2ccc(S(=O)(=O)O)c3cc(S(=O)(=O)O)cc(S(=O)(=O)O)c23)cc1NC(=O)c1cccc(NC(=O)Nc2cccc(C(=O)Nc3cc(C(=O)Nc4ccc(S(=O)(=O)O)c5cc(S(=O)(=O)O)cc(S(=O)(=O)O)c45)ccc3C)c2)c1
- activity change, negative = inhibition ([1]; at 57.5 µM (top of the series)): 2.55% (inactive) and 9.29% (inactive)
- max response [1, 19]: -19.7% and 7.39%
- max response [1, 20]: -18.9% and 17.7%
- Potency [2]: 8.91 µM (active)
- Potency [3]: 4.47 µM (active)
- Potency [7]: 12.6 µM (active)
- Potency [9]: inactive
- Potency [17]: inactive
- outcome [11]: inactive
- Potency [12]: inactive
- Potency [13]: inactive

Structure (SMILES): COc1ccc2c(c1)c(CC(=O)O)c(C)n2C(=O)c1ccc(Cl)cc1
- activity change, negative = inhibition ([1]; at 25.7 µM (top of the series)): 0.248% (inactive)
- activity change, negative = inhibition ([1]; at 57.5 µM (top of the series)): 13.5% (inactive)
- max response [1, 19]: 4.07% and 38%
- max response [1, 20]: -0.937% and 62.5%
- Potency [2]: inactive
- Potency [3]: inactive
- Potency [15]: inactive
- Potency [16]: inactive
- Potency [4]: inactive
- Potency [5]: inactive
- Potency [6]: inactive
- Potency [8]: inactive
- outcome [18]: inactive
- Potency [10]: inactive
- Potency [17]: inactive
- outcome [11]: inactive
- Potency [12]: inactive
- Potency [13]: inactive
